The supplement of paper PMC6555819

How the values were obtained:
Assay in all cases: PBM binding z-score (relative to random genomic background probes); higher = stronger binding; sequences stand for … in GC…GCGATTGACAGCGTAGAATGAAGG
[1] = system: FXR:RXRa (NR concentration 270 nM, RXRa partner concentration 90 nM)
Outline: (§1)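 The probes on custom Agilent 4×180K protein-binding microarrays were double-stranded, with 34-nt variable regions bearing direct-repeat seeds, single-nucleotide variants, half-site ablations and random human genomic background sequences. Incubation lasted 1 h with ligand-free nuclear receptor dimers in PBS pH 7.4, 2% milk, 0.02% Triton X-100, 1 mM DTT, 0.2 mg/mL BSA and 0.4 mg/ml salmon testes DNA. Antibodies against each partner (one per run) detected bound dimers, and fluorescence scans were regression-normalized. Binding z-scores take the random background probes as reference.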

[2] = system: LXRa:RXRa (NR concentration 270 nM, RXRa partner concentration 90 nM)
Outline: as §1

[3] = system: LXRa homodimer (NR concentration 270 nM)
Outline: as §1

[4] = system: LXRb:RXRa (NR concentration 270 nM, RXRa partner concentration 90 nM)
Outline: as §1

[5] = system: LXRb homodimer (NR concentration 270 nM)
Outline: as §1

[6] = system: PPARa:RXRa (NR concentration 270 nM, RXRa partner concentration 90 nM)
Outline: as §1

[7] = system: PPARg:RXRa (NR concentration 180 nM, RXRa partner concentration 90 nM)
Outline: as §1

[8] = system: PPARg:RXRa 270nM:90nM, anti-RXR (NR concentration 270 nM, RXRa partner concentration 90 nM)
Outline: as §1

[9] = system: PPARg:RXRa 30nM:10nM, anti-RXR (NR concentration 30 nM, RXRa partner concentration 10 nM)
Outline: as §1

[10] = system: PPARg:RXRa 90nM:30nM, anti-RXR (NR concentration 90 nM, RXRa partner concentration 30 nM)
Outline: as §1

[11] = system: PPARg:RXRa DBDmut IVT, anti-RXR (DBD mutation: RXRa K156A/R161A, NR concentration 270 nM, RXRa partner concentration 90 nM)
Outline: as §1

[12] = system: PPARg:RXRa IVT, anti-PPARg (NR concentration 270 nM, RXRa partner concentration 90 nM)
Outline: as §1

[13] = system: PPARg DBDmut:RXRa IVT, anti-PPARg (DBD mutation: PPARg1 K132A/R137A, NR concentration 270 nM, RXRa partner concentration 90 nM)
Outline: as §1

[14] = system: PPARg DBDmut IVT, anti-PPARg (DBD mutation: PPARg1 K132A/R137A, NR concentration 270 nM)
Outline: as §1

[15] = system: PPARg homodimer (NR concentration 180 nM)
Outline: as §1

[16] = system: PXR:RXRa (NR concentration 270 nM, RXRa partner concentration 90 nM)
Outline: as §1

[17] = system: PXR homodimer (NR concentration 270 nM)
Outline: as §1

[18] = system: RARa:RXR (NR concentration 270 nM, RXRa partner concentration 90 nM)
Outline: as §1

[19] = system: RARa homodimer (NR concentration 270 nM)
Outline: as §1

[20] = system: RARb:RXRa (NR concentration 270 nM, RXRa partner concentration 90 nM)
Outline: as §1

Sequence | PBM binding z-score [1] | PBM binding z-score [2] | PBM binding z-score [3] | PBM binding z-score [4] | PBM binding z-score [5] | PBM binding z-score [6] | PBM binding z-score [7] | PBM binding z-score [8] | PBM binding z-score [9] | PBM binding z-score [10] | PBM binding z-score [11] | PBM binding z-score [12] | PBM binding z-score [13] | PBM binding z-score [14] | PBM binding z-score [15] | PBM binding z-score [16] | PBM binding z-score [17] | PBM binding z-score [18] | PBM binding z-score [19] | PBM binding z-score [20]
GCAGACAGGTGAAACGCAGGTACCTCAGGGTGGC | -0.505 | -0.351 | -1.08 | -0.737 | -1.1 | 0.616 | 0.419 | -0.439 | -0.666 | -0.889 | 0.673 | 0.204 | -1.1 | -1.9 | -1.33 | -0.784 | -0.782 | -0.474 | -1.48 | 0.346
ACTATTAGTGGACTTAGGGCAACCGATACGACGC | 0.086 | -0.113 | -0.0613 | -0.278 | 0.0908 | -0.455 | 0.923 | 0.348 | 0.284 | 0.211 | 0.261 | 0.425 | 0.622 | 0.53 | -0.531 | -0.184 | 0.307 | -0.1 | 0.447 | 0.196
GCTAGCAGGCCATTTGGGTCACTCCATGACGGGC | -0.16 | -0.308 | -0.39 | -0.515 | -0.772 | 0.964 | 0.542 | 0.345 | -0.692 | -0.372 | 1.48 | 1.98 | -0.282 | -0.961 | -0.247 | 0.113 | -0.146 | 0.126 | -0.604 | 1.39
ACTAGCAGGCCAGGGGTCACTCAAGATTAGTCCG | 4.12 | 3.93 | 0.488 | 4.47 | 0.258 | 5.04 | 6.84 | 6.37 | 4.58 | 6.76 | 0.771 | 3.24 | 0.053 | 0.0858 | 2.99 | 5.13 | 0.401 | 5.58 | 1.68 | 3.85
AGAACGAGGGCACGCTGAGGTGATAGCAGAGTAG | 1.52 | 0.73 | -0.584 | 0.0618 | -1 | 2.18 | 2.3 | 2.19 | 0.193 | 1.29 | 4.07 | 4.06 | 1.26 | 0.179 | 0.573 | 0.989 | -0.0676 | 1.66 | -0.189 | 2.66
CCTGCTAAGTCATGGTCAGCTAATCTACAGTATG | -0.197 | -0.105 | -0.185 | -0.137 | -0.307 | -0.22 | -0.135 | -0.368 | -0.358 | -0.204 | 0.985 | -0.177 | -0.766 | -0.271 | 0.146 | -0.158 | -0.39 | -0.0535 | -0.167 | 0.586
CCTAGCAGGCCATGGTCACTCAAGCATTTCGCTT | -0.268 | -0.369 | -0.374 | -0.307 | -0.863 | -0.349 | -0.143 | -0.198 | -0.855 | -0.418 | 1.57 | 0.401 | -1.7 | -1.39 | -0.683 | -0.611 | -0.713 | -0.498 | -0.226 | 0.678
CGTCCAAGGTCAGCAGGTCAGTTAAAGCGACGTG | 6.18 | 4.17 | 0.53 | 3.54 | -0.0511 | 4.97 | 4.14 | 4.73 | 1.44 | 3.28 | 3.4 | 3.71 | -0.851 | -0.676 | 3.29 | 3.76 | 0.476 | 4.7 | 1.05 | 5.53
TCATATAGGTAAAGGTGAATGTCGAACGATATGA | 0.972 | 1.33 | -0.151 | 1.19 | -0.0794 | 2.99 | 4.24 | 4.23 | 4.36 | 4.59 | 3.9 | 4.33 | 0.991 | 1.7 | 1.02 | 0.695 | 0.181 | 1.46 | 0.501 | 1.87
ACTAGCAGGCCAAGTTTGTGTCACTCAAACAAAG | -0.566 | -0.667 | -0.358 | -0.814 | -0.886 | -0.219 | -0.46 | -0.574 | -0.538 | -0.746 | 0.66 | 0.636 | -0.284 | -0.278 | -0.972 | -0.323 | -0.685 | -0.217 | -0.826 | 0.471
AATACAGGGTCTCTAGGCCAGAGTAGGTACGAAT | -0.207 | -0.38 | -0.356 | -0.392 | -0.462 | -0.078 | 0.645 | 0.0123 | -0.245 | -0.282 | 0.633 | 1.69 | -0.23 | -0.134 | 0.115 | -0.522 | -0.459 | -0.47 | -0.399 | 0.389
AGAATGAGGTTAAGATCAGGGCAACAGAATACAT | 2.64 | 2.98 | 0.329 | 2.17 | 0.282 | 3.7 | 2.57 | 2.84 | 1.29 | 2.24 | 2.97 | 3.28 | 1.36 | 0.923 | 1.05 | 2.34 | 0.694 | 2.78 | 0.44 | 2.45
CCAGACAGGTGATAAGGTAACTCAGCCTCGATTA | 0.336 | 0.0665 | -0.0911 | 0.157 | -0.187 | 0.51 | 0.555 | 0.114 | 0.063 | 0.191 | 0.812 | 0.261 | 0.0987 | -0.29 | 1.14 | -0.0216 | 0.227 | 0.472 | 0.984 | 0.359
GCTCTGAGGACAAGGTCAGAGCTTTGTCCGTAGA | 1.69 | 1.56 | -0.176 | 1.45 | -0.782 | 2.3 | 1.02 | 2.06 | 0.095 | 1.22 | 0.898 | 1.09 | -0.229 | -0.596 | 0.274 | 2 | -0.088 | 2.88 | -0.844 | 3.61
